Experimental data reported in the supplement of paper PMC11732987, “Enantioselective OTUD7B fragment discovery through chemoproteomics screening and high-throughput optimisation” (Communications Chemistry, 2025).

Columns and labels:
Test in all cases: log2 ratio of Biotin-Ahx-Ub-VS probe labelling (fragment/DMSO); higher = less target engagement (more negative = stronger competition), active = hit call of the paper (q ≤ 0.05, log2 ratio ≤ -1)
Conditions in all cases: compound concentration: 200 uM; treatment time: 3 h
[1] = biological target: USP9X (UniProt Q93008)
How it was run: (§1)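 HEK293T lysate (495 µg per sample, in Tris/CHAPS/IGEPAL buffer with protease inhibitors) was exposed in triplicate for 3 h to fragment at 200 µM or to vehicle, then to Biotin-Ahx-Ub-VS at 0.5 µM final for 1 h. Labelled DUBs were enriched on NeutrAvidin, digested with LysC and trypsin, and analysed by diaPASEF LC-MS/MS. Spectronaut label-free quantities were normalised to the global median, and values are average log2 ratios of fragment over vehicle from an unpaired t-test. Only proteins with ≥2 unique peptides were used.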

[2] = biological target: UniProt O00487
How it was run: as §1

[3] = biological target: UniProt O00507
How it was run: as §1

[4] = biological target: UniProt P51784
How it was run: as §1

[5] = biological target: T1, UniProt Q5T2D3
T1 sequence (whole entry): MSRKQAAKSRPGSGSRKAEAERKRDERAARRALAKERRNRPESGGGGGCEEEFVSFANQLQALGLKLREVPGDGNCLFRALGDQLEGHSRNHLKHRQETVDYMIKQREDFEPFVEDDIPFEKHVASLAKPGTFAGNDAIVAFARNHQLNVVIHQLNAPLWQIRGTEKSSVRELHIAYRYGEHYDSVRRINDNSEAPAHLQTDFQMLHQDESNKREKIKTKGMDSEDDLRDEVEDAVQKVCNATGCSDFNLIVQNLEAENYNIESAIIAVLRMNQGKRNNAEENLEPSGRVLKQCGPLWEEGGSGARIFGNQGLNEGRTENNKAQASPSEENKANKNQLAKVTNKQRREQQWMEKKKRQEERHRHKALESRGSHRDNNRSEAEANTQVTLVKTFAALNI
How it was run: as §1

[6] = biological target: T2, UniProt Q8TE49
T2 sequence (whole entry): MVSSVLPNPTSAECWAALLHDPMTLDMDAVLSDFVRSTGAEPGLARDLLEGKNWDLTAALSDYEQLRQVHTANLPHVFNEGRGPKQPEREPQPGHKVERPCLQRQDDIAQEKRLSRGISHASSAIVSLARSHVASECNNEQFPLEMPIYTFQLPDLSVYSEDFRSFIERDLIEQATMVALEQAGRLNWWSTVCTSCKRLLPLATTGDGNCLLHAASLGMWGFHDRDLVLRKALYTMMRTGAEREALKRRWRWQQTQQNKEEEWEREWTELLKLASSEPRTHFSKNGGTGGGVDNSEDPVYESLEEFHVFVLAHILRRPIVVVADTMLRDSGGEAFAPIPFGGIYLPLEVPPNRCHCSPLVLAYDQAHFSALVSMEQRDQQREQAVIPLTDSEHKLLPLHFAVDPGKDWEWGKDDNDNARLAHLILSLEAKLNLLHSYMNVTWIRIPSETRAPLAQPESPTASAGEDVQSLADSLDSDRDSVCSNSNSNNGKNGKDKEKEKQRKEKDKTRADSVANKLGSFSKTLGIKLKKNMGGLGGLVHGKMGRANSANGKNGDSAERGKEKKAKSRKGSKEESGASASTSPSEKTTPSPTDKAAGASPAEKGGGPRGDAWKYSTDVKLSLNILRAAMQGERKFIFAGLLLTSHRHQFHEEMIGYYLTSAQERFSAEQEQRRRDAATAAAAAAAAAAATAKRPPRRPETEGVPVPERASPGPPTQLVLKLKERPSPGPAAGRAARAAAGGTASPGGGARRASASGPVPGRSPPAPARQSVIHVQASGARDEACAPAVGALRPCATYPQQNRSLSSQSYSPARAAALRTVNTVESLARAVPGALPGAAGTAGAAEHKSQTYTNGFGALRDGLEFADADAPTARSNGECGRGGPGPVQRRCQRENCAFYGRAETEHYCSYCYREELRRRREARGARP
How it was run: as §1

[7] = biological target: T3, UniProt Q9P2H5
T3 sequence (whole entry): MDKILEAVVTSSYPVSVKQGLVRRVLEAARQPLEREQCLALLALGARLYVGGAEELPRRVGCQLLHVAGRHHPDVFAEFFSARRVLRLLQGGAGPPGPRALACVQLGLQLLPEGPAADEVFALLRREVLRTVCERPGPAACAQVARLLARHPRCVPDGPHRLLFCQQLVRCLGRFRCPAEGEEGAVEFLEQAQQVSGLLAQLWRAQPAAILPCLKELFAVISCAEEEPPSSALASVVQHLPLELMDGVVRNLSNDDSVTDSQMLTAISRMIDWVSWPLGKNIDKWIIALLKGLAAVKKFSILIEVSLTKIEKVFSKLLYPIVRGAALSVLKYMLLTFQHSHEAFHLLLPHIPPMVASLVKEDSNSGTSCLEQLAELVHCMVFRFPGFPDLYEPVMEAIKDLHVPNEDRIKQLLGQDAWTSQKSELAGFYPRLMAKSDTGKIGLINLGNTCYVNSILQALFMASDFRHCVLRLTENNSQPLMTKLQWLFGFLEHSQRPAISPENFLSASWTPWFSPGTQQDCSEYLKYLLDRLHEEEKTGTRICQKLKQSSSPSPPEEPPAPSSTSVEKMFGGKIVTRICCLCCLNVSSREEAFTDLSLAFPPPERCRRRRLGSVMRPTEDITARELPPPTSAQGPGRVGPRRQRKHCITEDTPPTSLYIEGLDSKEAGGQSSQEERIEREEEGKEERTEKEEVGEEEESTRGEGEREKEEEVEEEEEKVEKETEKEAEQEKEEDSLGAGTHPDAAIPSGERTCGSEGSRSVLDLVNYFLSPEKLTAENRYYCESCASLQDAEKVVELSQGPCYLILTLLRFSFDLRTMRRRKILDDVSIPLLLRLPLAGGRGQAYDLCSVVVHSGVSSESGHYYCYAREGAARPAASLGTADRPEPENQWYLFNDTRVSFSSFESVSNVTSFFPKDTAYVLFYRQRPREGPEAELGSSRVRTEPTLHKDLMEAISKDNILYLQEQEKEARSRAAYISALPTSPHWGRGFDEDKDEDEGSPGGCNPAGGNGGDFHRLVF
How it was run: as §1

[8] = biological target: T4, UniProt Q9UGI0
T4 sequence (whole entry): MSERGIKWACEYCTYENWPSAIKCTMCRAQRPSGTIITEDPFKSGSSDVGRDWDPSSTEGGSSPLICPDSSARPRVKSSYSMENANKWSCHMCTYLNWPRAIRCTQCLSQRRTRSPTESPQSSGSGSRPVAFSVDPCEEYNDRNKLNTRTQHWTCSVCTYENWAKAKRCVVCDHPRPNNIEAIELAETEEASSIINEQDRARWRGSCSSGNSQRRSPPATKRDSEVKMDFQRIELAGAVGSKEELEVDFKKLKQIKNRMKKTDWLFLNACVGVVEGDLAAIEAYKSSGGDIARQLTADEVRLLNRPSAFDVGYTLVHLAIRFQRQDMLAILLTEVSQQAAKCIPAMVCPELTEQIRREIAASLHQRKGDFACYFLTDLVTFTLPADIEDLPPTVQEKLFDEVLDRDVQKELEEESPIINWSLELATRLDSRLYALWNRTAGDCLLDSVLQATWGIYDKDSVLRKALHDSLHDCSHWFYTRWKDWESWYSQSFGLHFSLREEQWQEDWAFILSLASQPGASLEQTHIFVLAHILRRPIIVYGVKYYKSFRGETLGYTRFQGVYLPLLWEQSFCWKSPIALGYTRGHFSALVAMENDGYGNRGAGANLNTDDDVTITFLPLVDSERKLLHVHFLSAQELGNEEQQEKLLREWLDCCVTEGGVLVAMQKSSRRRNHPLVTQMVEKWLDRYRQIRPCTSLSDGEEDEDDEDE
How it was run: as §1

[9] = biological target: T5, YOD1 (UniProt Q5VVQ6)
T5 sequence (whole entry): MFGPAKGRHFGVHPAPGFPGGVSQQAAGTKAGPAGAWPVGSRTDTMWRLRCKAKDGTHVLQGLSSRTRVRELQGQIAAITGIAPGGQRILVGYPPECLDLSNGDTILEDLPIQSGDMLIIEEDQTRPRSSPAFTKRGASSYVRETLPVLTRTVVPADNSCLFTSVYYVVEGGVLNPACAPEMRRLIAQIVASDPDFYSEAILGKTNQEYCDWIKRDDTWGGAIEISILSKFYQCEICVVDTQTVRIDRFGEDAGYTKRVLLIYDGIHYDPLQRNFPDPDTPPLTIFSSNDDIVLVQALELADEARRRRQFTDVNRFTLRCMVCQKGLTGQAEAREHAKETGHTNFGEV
How it was run: as §1

Measured: log2 ratio of Biotin-Ahx-Ub-VS probe labelling

Chain of UniProt O00487 (O00487 whole entry): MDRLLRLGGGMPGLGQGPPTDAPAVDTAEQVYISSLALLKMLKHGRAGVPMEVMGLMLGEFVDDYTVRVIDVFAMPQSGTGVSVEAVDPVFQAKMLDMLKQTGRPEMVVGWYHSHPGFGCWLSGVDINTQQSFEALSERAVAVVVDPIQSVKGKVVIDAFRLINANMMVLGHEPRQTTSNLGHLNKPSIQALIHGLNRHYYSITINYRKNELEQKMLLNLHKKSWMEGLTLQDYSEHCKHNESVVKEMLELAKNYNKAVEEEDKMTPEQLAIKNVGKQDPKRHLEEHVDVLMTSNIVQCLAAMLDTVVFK
Chain of UniProt O00507 (O00507 whole entry): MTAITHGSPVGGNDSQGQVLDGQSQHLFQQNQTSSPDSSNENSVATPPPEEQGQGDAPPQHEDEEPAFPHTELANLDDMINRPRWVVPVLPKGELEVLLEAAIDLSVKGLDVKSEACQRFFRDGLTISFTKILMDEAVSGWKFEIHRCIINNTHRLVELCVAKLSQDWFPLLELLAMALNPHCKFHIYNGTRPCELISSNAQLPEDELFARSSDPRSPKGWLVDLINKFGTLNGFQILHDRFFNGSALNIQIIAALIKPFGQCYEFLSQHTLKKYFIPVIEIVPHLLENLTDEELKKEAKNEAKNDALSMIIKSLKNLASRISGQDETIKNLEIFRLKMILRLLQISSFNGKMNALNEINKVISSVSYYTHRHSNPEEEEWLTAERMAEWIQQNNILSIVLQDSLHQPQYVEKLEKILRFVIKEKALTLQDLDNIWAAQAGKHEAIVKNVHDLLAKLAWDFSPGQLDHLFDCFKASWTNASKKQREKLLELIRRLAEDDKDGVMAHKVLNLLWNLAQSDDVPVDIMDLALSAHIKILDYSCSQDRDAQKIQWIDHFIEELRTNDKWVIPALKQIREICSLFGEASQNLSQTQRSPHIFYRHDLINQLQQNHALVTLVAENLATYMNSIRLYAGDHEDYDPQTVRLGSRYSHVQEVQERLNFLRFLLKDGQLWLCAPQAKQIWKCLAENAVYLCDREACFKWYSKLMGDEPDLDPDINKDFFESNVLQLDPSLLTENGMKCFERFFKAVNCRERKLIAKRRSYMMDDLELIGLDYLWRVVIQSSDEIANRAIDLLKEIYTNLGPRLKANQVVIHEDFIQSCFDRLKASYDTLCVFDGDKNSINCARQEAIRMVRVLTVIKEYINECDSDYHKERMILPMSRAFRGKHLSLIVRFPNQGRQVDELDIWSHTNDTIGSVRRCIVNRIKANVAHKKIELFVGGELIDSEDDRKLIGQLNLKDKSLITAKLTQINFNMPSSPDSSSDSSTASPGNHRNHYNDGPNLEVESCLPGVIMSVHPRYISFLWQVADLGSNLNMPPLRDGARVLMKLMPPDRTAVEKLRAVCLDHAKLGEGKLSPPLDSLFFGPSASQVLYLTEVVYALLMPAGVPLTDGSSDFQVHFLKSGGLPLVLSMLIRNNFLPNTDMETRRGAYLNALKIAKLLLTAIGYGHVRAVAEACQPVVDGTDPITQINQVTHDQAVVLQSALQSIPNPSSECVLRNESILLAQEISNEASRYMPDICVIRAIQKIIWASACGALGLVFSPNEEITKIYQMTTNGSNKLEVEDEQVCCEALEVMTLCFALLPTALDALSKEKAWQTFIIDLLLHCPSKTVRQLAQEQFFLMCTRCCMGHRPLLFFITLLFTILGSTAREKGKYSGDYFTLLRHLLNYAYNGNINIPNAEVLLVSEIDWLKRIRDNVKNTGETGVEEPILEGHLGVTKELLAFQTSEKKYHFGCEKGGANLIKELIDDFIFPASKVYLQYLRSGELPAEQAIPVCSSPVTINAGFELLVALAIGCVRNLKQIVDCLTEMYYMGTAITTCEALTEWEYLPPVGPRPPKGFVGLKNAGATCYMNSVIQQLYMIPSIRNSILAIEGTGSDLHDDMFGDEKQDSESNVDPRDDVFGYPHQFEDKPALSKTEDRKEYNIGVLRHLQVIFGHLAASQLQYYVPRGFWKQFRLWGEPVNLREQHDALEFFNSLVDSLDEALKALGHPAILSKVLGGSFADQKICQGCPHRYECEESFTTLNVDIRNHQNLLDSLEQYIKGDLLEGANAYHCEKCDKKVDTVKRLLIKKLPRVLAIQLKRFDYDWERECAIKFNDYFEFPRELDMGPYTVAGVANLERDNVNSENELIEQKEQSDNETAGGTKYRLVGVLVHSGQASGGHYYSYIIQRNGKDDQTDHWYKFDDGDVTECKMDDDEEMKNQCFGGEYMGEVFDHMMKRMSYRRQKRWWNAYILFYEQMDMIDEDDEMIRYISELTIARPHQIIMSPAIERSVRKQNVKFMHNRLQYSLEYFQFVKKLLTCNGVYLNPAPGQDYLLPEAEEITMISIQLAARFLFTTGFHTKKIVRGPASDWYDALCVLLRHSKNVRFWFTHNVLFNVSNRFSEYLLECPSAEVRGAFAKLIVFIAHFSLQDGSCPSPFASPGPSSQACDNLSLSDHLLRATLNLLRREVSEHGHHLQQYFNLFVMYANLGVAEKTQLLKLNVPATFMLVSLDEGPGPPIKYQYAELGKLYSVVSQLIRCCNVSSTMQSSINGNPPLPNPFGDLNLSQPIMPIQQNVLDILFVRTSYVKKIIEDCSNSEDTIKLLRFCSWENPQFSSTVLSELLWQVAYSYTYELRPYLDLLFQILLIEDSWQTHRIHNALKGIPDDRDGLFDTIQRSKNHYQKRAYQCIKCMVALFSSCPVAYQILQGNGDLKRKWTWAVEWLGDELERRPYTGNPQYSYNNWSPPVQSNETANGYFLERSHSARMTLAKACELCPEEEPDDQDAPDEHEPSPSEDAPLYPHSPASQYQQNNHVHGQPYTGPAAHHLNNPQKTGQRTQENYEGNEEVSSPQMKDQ
Chain of UniProt P51784 (P51784 whole entry): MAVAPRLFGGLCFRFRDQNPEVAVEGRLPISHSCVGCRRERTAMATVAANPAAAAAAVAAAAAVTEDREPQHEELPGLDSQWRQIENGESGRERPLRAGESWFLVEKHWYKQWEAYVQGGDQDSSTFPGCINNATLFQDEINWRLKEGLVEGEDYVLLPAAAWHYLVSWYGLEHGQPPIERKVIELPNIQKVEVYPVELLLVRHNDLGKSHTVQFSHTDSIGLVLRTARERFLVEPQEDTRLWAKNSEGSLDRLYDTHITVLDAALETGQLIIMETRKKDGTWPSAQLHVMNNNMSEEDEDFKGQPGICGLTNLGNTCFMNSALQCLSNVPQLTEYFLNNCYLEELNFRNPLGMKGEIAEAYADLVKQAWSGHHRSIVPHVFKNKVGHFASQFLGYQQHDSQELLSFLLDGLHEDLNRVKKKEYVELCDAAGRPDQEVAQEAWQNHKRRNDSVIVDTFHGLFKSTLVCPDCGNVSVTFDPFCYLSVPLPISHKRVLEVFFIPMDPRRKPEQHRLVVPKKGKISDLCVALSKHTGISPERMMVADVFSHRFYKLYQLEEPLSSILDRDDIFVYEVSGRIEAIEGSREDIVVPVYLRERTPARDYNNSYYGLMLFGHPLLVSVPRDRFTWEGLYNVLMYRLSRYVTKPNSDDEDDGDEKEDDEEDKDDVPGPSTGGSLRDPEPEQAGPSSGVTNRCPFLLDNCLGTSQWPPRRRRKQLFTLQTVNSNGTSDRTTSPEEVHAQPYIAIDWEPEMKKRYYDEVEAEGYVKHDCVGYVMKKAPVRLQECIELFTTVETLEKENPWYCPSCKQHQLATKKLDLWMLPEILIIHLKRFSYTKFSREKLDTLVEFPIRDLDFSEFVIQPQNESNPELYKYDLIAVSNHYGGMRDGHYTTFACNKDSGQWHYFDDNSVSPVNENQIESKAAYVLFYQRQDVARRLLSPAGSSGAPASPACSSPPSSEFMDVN

O=C(CCl)N1CCC(C(=O)N2CCCCCC2)CC1
inactive: [1] -0.297 | [2] -0.112 | [3] 0.0804 | [4] 0.0166 | [5] -0.255 | [6] -0.488 | [7] -0.287 | [8] -0.0376 | [9] 0.016
